The structures appear in SMILES notation.

The test system of this experiment is Chordin-like protein 2 (CHRDL2). In words: CHRDL2 small-molecule binders, primary screen, biochemical, small-molecule microarray, 635 nm fluorescence (AID 1126).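 Also: printed compound slides probed with Chrdl2 protein at 4 µg/mL for 1 h at 4 C; score merges 667 nm emission intensity with signal to noise over three replicate slides.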 Conditions: small-molecule microarray binding, fluorescence 635 nm; higher = more signal.
With `CN1C(=O)C2C=CC(C(O)C#Cc3ccccc3)N(Nc3ccccc3)C2C1=O` (stereo unspecified), the composite z-score is -0.0655. `CN(C)c1ccc(C(O)C2C=CC3C(=O)N(c4ccccc4)C(=O)C3N2Nc2ccc([N+](=O)[O-])cc2)cc1` (stereo unspecified) gave a composite z-score of -0.437. With `CN(C)C(=O)[C@@]1(Cc2ccccc2CN=[N+]=[N-])N=C(c2ccc(OCCCO)cc2)O[C@H]1c1ccccc1CN=[N+]=[N-]` the figure was -0.103; with `O=C1OCC=C[C@H]2OC34C=CCN(Cn5nnc6ccccc65)C(=O)[C@H]3N(CCCO)C(=O)[C@@H]4[C@@H]12` (stereo partly specified), -0.682; with `C[N+](C)(C)CCCCCCNC(=O)[C@H]1C[C@H]2C(=O)N[C@@H](Cc3ccccc3)C(=O)N2[C@H]1c1ccc(O)cc1`, 1.37.

Regarding `COCCOC(=O)N1C(=O)[C@@]2(c3cc(C#CCCO)ccc31)[C@H](C(=O)Nc1nc3ccccc3s1)[C@H]1C(=O)O[C@H](c3ccccc3)[C@H](c3ccccc3)N1[C@@H]2c1ccccc1OCCO`, the composite z-score stood at 0.524. In turn, `COc1cc2c(cc1OC)CN(C(=O)[C@@H]1[C@H]3C(=O)O[C@H](c4ccccc4)[C@H](c4ccccc4)N3[C@H](c3ccc(OCCO)cc3)[C@@]13C(=O)Nc1ccc(C#CC4(O)CCCCCC4)cc13)CC2` showed a composite z-score of 0.978. With `COc1cc(CO)cc(I)c1O[C@H]1C=C(C(=O)NCCO)C[C@@H](NCc2ccc(F)cc2)[C@@H]1O` the figure was 0.306; with `[N-]=[N+]=NCc1ccccc1C[C@@]1(C(=O)NCc2ccccc2)N=C(c2ccc(OCCCO)cc2)O[C@@H]1c1ccccc1N=[N+]=[N-]`, -1.06; with `O=C(CS)NCCCCCNC(=O)[C@@H]1C[C@@H]2C(=O)N3CCC[C@H]3C(=O)N2[C@@H]1c1cccc(OCCO)c1`, 0.712. With `C=C(C)c1cc2c(c(CCCCCC)n1)[Si](C(C)C)(C(C)C)OC2` the figure was -1.41; with `CCCCC(O)C1C=CC2C(=O)N(c3ccccc3)C(=O)C2N1Nc1ccc(C(C)C)cc1` (stereo unspecified), -0.408. `COCCOC(=O)N1C(=O)[C@@]2(c3cc(C#CC4=CCCCC4)ccc31)[C@H](c1ccc(OCCO)cc1)N1[C@H](c3ccccc3)[C@H](c3ccccc3)OC(=O)[C@H]1[C@@H]2C(=O)N1CCN(c2ncccn2)CC1` yielded a composite z-score of 0.48. Next, `C=C(COC)/C(=C/C[C@H](OC(C)=O)c1ccc(OCCO)cc1)c1cc(C(=O)OC)ccc1OC`: 0.501; `CC1CC/C=C\[C@H]2OC34C=CCN(c5ccc(Cl)cc5)C(=O)[C@H]3N(CCCCCO)C(=O)[C@]4(C)C2C(=O)O1` (stereo partly specified): -1.67; `CN1C(=O)C2C=CC(C(O)c3cccc(O)c3)N(Nc3ccccc3)C2C1=O` (stereo unspecified): -0.246. With `O=C1NC(=O)C2C1C=CC(C(O)c1c(F)cccc1Cl)N2Nc1ccc(Cl)cc1Cl` (stereo unspecified) the figure was -0.879. `COc1ccc([Si](C)(C)[C@@H]2[C@@H](CCO)O[C@]3(C(=O)N(Cc4ccc(N5CCCCC5=O)cc4)c4ccccc43)[C@H]2C)cc1` showed a composite z-score of 0.507. Next, `C=CCC(OC(C)=O)[C@@H]1[C@@H](N(Cc2cc3ccccc3o2)C(=O)c2ccc(C)cc2)c2cc(OCCCO)ccc2N1C(=O)Cc1ccc(OC)cc1` (stereo partly specified): 0.172; `CCOc1cc(C(O)C2C=CC3C(=O)N(C)C(=O)C3N2Nc2ccccc2)ccc1O` (stereo unspecified): 0.0675; `O=C(CS)NCCCCCCNC(=O)[C@H]1C[C@H]2C(=O)N[C@@H](Cc3ccccc3)C(=O)N2[C@H]1c1ccc(O)cc1`: 0.757. Next, `CC(c1ccccc1)C(O)C1C=CC2C(=O)N(c3ccccc3)C(=O)C2N1Nc1ccc([N+](=O)[O-])cc1` (stereo unspecified): -0.661; `COc1ccccc1CN1C(=O)c2ccccc2[C@@]2(Cc3ccccc3N(CC(F)(F)F)C2=O)[C@@H]1c1ccc(CO)cc1`: 1.03; `COC(=O)C(CC#Cc1ccc2c(c1)[C@]1(C(=O)N2)[C@H](C(=O)N2CCN(c3ncccn3)CC2)[C@H]2C(=O)O[C@H](c3ccccc3)[C@H](c3ccccc3)N2[C@@H]1c1ccc(OCCO)cc1)C(=O)OC`: 0.621.

Regarding `[N-]=[N+]=Nc1ccccc1[C@@H]1OC(c2ccc(OCCCO)cc2)=N[C@]1(Cc1ccccc1)C(=O)NCC(O)CO` (stereo partly specified), the composite z-score is -0.638.

As to `Cc1cc(C)c(C(O)C2C=CC3C(=O)NC(=O)C3N2Nc2ccc(Cl)cc2Cl)c(C)c1` (stereo unspecified), the composite z-score is -0.48.

`COC(=O)c1c2oc(c1C(=O)OC)C(=O)N(Cc1ccccc1)Cc1cn(nn1)C[C@H](Cc1ccccc1)NC(=O)N[C@H](CO)CC2`: the composite z-score was 0.369. With `C=CCNC(=O)[C@H]1[C@@H]2C(=O)O[C@@H](c3ccccc3)[C@@H](c3ccccc3)N2[C@@H](c2ccc(O)cc2)[C@]12C(=O)N(C(=O)OCCOC)c1ccccc12` the figure was 0.0889. With `O=C1C=C(c2ccccc2)C(=O)c2ccc([C@H]3Oc4ccccc4S(=O)(=O)N4CCC[C@@H]34)cc21` the figure was 0.594. Next, `Cc1ccc(S[C@]2(C(=O)NCC(F)(F)F)CC(=O)N(C3CCCCC3)[C@@H]2c2ccc(CO)cc2I)cc1`: 0.0471. In turn, `COc1ccc(C#Cc2ccc3c(c2)[C@]2(C(=O)N3)[C@H](c3ccc(O)cc3)N3[C@H](c4ccccc4)[C@H](c4ccccc4)OC(=O)[C@H]3[C@@H]2C(=O)O)cc1` had a composite z-score of 0.111. Next, `COC(=O)[C@@]1(Cc2ccc(OC)cc2)[C@@H]2C(=CC(=O)[C@H]2CC(=O)C(=O)N(C)C)CN1C(=O)c1ccccc1`: -0.501; `CCOC(=O)c1ccc(NC(=O)O[C@H]2[C@H](OC(=O)Nc3ccc4c(c3)OCO4)[C@H](OC(=O)Nc3ccc4c(c3)OCO4)[C@@H](OC)O[C@@H]2CO)cc1`: 0.393. With `C=CCN1Cc2ccccc2[C@H]2OC(c3ccc(OCCCO)cc3)=N[C@@]2(CC=C)C1=O` the figure was 1.39; with `CN(C)CCCNC(=O)[C@@]1(C)c2ccccc2C(=O)N(Cc2ccccc2)[C@H]1c1ccc(CO)cc1`, -0.19; with `CCCCCCCCCCC(O)C1C=CC2C(=O)N(C)C(=O)C2N1NC(=O)OC(C)(C)C` (stereo unspecified), -0.409.
